Reference: PubChem BioAssay
Values joined by “and” are separate entries in the source; they are usually repeats but may differ in a detail not shown here. Equal entries are not always repeated. For some of these results: Measured potencies and affinities stand elsewhere. Active and inactive are the calls of the source.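 Rule for the calls, unless noted: active = thallium flux through the channel raised or lowered by more than 3 SD from vehicle-only wells, actives on both sides; inactive = the rest.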

Experiments:
[1] = suppressors of polyQ aggregation in yeast, 75Q-TubU reporter (AID 1593); conditions: Yeast 75Q polyglutamine aggregation reporter
[2] = rescue of polyQ-huntingtin neuronal dysfunction in worms, whole organism, C. elegans mechanosensory neurons, N-terminal huntingtin (AID 1599); conditions: touch response, stronger effect = higher value
[3] = inhibitors of mitochondrial cytochrome c release, biochemical, purified mitochondria (AID 1603); conditions: stronger effect = lower value;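 note: mouse liver mitochondria challenged with calcium chloride; signal normalized to the plate average as 100%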
[4] = inhibitors of polyQ protein aggregation (AID 1604); conditions: polyglutamine-induced protein aggregation inhibition assay; stronger effect = higher value; tested at 2.5 µM
[5] = enhancers of glutamate uptake in motor neurons, MN-1 cell line (AID 1612); conditions: MN-1 motor neuron cells, stronger effect = higher value;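 note: tested at 1 µM final; 0% = mean of DMSO vehicle wells on each plate; positive means more glutamate uptake than control and negative means less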
[6] = suppressors of polyglutamine aggregation in yeast, 75Q-TubH (AID 1616); conditions: S. cerevisiae 75Q-TubH polyglutamine aggregation suppression; stronger effect = higher value
[7] = circadian clock period modulators, cell-based, LOPAC library, luminescence reporter (AID 2774; call rule not given here;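 note: values are relative to mean of DMSO wells on each plate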); conditions: circadian reporter cells, at 7 µM, actives lie on both sides
[8] = tested on: Hepatitis C virus NS3 helicase; experiment: HCV NS3 helicase inhibitors, primary screen, biochemical, fluorescence polarization, LOPAC1280 library (AID 687035; in the data active = inhibition above about 37%); conditions: Purified HCV NS3 helicase, Cy5-dT15 ssDNA binding fluorescence polarization; stronger effect = higher value; concentration not given here
[9] = Cy5 fluorescence quenching or enhancement artefacts, artefact control for HCV NS3 helicase inhibitor project, biochemical, LOPAC1280 (AID 687037; call rule not given here); conditions: Cy5-DNA-NS3h complex fluorescence interference counterscreen
[10] = Cy5 fluorescence interference with SSB-bound oligo, artefact control for HCV NS3 helicase inhibitor project, biochemical, NIH Clinical Collection, E. coli SSB (AID 743268; call rule not given here)
[11] = tested on: Hepatitis C virus NS3 helicase; experiment: HCV NS3 helicase inhibitors, primary screen, biochemical, fluorescence polarization, NIH Clinical Collection (AID 743270; call rule not given here); conditions: NS3 helicase binding to Cy5-dT15 DNA, stronger effect = higher value, concentration not given here
[12] = biological target: Single-stranded DNA-binding protein (Escherichia coli (strain K12)) (UniProt P0AGE0); experiment: E. coli SSB displacement from DNA, counter-screen for HCV NS3 helicase inhibitor project, biochemical, fluorescence polarization, NIH Clinical Collection (AID 743271; in the data active = inhibition above about 28%); conditions: stronger effect = higher value, concentration not given here
[13] = fluorescence interference in NS3h assay format, artefact control for HCV NS3 helicase inhibitor project, biochemical, NIH Clinical Collection (AID 743272; call rule not given here;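 note: HCV NS3 helicase with a Cy5 labelled single stranded DNA probe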); conditions: fluorescence interference counterscreen, stronger effect = lower value
[14] = phospholipid biosynthesis inhibitors in animal cells, primary screen, cell-based, LOPAC library, screen 4 (AID 1347384; call rule not given here); conditions: phospholipid biosynthesis inhibition screen, at 10 µM
F380Y = experiment: modulators of BK channel variants, profiling panel, selectivity assay, cell-based, U2OS BacMam, thallium flux, beta subunits (AID 1259406); conditions: at 30 µM;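 note: initial slope of Thallos dye fluorescence rise after thallium is added; log ratio against the mean of 0.3% DMSO vehicle wells on the same plate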
F380Y/beta2Delta = experiment: as above; conditions: at 30 µM
[15] = biological target: Calcium-activated potassium channel subunit alpha-1 (Homo sapiens) + Leucine-rich repeat-containing protein 26 (Homo sapiens) (UniProt Q12791+Q2I0M4); experiment: as above; conditions: F380Y/Slo1WT/gamma1, at 30 µM
Sequence of Calcium-activated potassium channel subunit alpha-1 (Homo sapiens) + Leucine-rich repeat-containing protein 26 (Homo sapiens) (Q2I0M4 whole entry, looked up, one chain of several): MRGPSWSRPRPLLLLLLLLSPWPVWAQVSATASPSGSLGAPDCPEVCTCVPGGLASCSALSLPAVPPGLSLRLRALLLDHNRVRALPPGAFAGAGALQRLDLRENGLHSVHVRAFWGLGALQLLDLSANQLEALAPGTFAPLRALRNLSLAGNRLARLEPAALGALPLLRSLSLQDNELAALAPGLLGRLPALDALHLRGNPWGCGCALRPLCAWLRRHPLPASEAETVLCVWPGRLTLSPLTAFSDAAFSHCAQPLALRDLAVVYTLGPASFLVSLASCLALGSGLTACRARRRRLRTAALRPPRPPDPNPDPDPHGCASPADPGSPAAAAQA

R275C = experiment: as above; conditions: at 30 µM
R275C/beta1 = experiment: as above; conditions: at 30 µM
R275C/beta2Delta = experiment: as above; conditions: at 30 µM

| Structure (SMILES) | score [1] | rescue above control [2] | cytochrome c release ratio [3] | inhibition of aggregation [4] | glutamate uptake change [5] | aggregation suppression score [6] | period change [7] | inhibition [8] | fluorescence ratio (interference) [9] | fluorescence ratio [10] | inhibition [11] | inhibition [12] | fluorescence ratio [13] | outcome [14] | log fold change Tl+ flux (F380Y) | log fold change Tl+ flux (F380Y/beta2Delta) | log fold change Tl+ flux [15] | log fold change Tl+ flux (R275C) | log fold change Tl+ flux (R275C/beta1) | log fold change Tl+ flux (R275C/beta2Delta) |
| --- | --- | --- | --- | --- | --- | --- | --- | --- | --- | --- | --- | --- | --- | --- | --- | --- | --- | --- | --- | --- |
| CN(C)C(=O)C(CCN1CCC(O)(c2ccc(Cl)cc2)CC1)(c1ccccc1)c1ccccc1 | 1.94 | 1.56 | 0.99 | 7.94% | 44.5% | 1.13 | -0.235 h (inactive) | -4% (inactive) | 1 (inactive) | 1.06 (inactive) | -6.82% (inactive) | -5.05% (inactive) | 1.01 (inactive) | inactive | 0.113 (active) | 0.103 (active) | -0.0267 (inactive) | -0.645 (active) | 0.0279 (inactive) | -0.504 (active) |
| COc1ccc2cc([C@H](C)C(=O)O)ccc2c1 | 0.32 | -11.2 | 0.95 | 74% | 6.08% | 0.196 | -0.095 h (inactive) | -6% (inactive) | 1 (inactive) | – | – | – | – | inactive | 0.000985 (inactive) | 0.00769 (inactive) | 0.0442 (inactive) | -0.0405 (inactive) | -0.0361 (inactive) | -0.0194 (inactive) |
| CNCCCN1c2ccccc2CCc2ccccc21 | 1.37 | -15.4 | 1.05 | 7.32% | 12.7% | 1.18 | -0.04 h (inactive) | -1% (inactive) | 1 (inactive) | 0.96 (inactive) | -2.27% (inactive) | -2% (inactive) | 1.02 (inactive) | inactive | 0.121 (active) | 0.152 (active) | 0.148 (active) | 0.0168 (inactive) | 0.17 (active) | 0.152 (active) |
| CCCC(CCC)C(=O)O | 1.39 | 2.58 | 0.86 | 40.9% | -8.08% | 0.716 | 0.1 h (inactive) | 0% (inactive) | 1 (inactive) | 1.04 (inactive) | -1.36% (inactive) | -1.24% (inactive) | 0.99 (inactive) | inactive | -0.0169 (inactive) | 0.0329 (inactive) | -0.023 (inactive) | 0.0376 (inactive) | -0.0394 (inactive) | 0.0234 (inactive) |
| COC(=O)C1=C(C)NC(C)=C(C(=O)OC)C1c1ccccc1[N+](=O)[O-] | 0.82 | 8.1 | 0.98 | 15.2% | -6.86% | 0.369 | -0.175 h (inactive) | -1% (inactive) | 1 (inactive) | 0.94 (inactive) | -1.19% (inactive) | 1.44% (inactive) | 0.9 (inactive) | inactive | – | – | – | – | – | – |
| CCCC(=O)Nc1ccc(OCC(O)CNC(C)C)c(C(C)=O)c1 (configuration not stated) | 1.34 | -8.24 | 0.94 | 0% | -19.3% | 1.28 | – | – | – | 0.9 (inactive) | -3.18% (inactive) | -5.82% (inactive) | 1.03 (inactive) | – | -0.0134 (inactive) | -0.0305 (inactive) | 0.00552 (inactive) | -0.005 (inactive) | -0.0201 (inactive) | -0.0513 (inactive) |
| CCn1cc(C(=O)O)c(=O)c2ccc(C)nc21 | 0.74 | -12.9 | 0.84 | 54.5% | -15.5% | 0.277 | – | – | – | 1.03 (inactive) | -0.45% (inactive) | -2.76% (inactive) | 0.97 (inactive) | inactive | 0.0464 (inactive) | 0.0152 (inactive) | 0.0259 (inactive) | -0.0165 (inactive) | 0.0366 (inactive) | 0.000751 (inactive) |
| CC(C)n1c(/C=C/[C@@H](O)C[C@@H](O)CC(=O)O)c(-c2ccc(F)cc2)c2ccccc21 | – | – | – | – | – | – | – | – | – | 1.05 (inactive) | -2.27% (inactive) | 2.57% (inactive) | 1.03 (inactive) | – | 0.0848 (inactive) | 0.0465 (inactive) | 0.11 (active) | -0.0365 (inactive) | 0.145 (active) | 0.135 (active) |
| CC(C)(C)CC(C)(C)c1ccc(OCCOCC[N+](C)(C)Cc2ccccc2)cc1 | -0.06 | 0 | 15.9 | 58.6% | -11.3% | -0.0343 | – | – | – | – | – | – | – | – | – | – | – | – | – | – |
| Clc1ccccc1CN1CCc2sccc2C1 | – | – | – | – | – | – | – | – | – | – | – | – | – | – | -0.26 (active) | -0.214 (active) | -0.00222 (inactive) | -0.105 (inactive) | -0.145 (active) | -0.13 (active) |
| O=C(O)COCCN1CCN(C(c2ccccc2)c2ccc(Cl)cc2)CC1 (configuration not stated) | – | – | – | – | – | – | – | -1% (inactive) | 1 (inactive) | – | -12.3% (inactive) | -1.24% (inactive) | 1.01 (inactive) | inactive | 0.0594 (inactive) | 0.0743 (active) | 0.0148 (inactive) | 0.0304 (inactive) | 0.109 (inactive) | 0.056 (inactive) |
| Cc1ccc(/C(=C\CN2CCCC2)c2ccccn2)cc1 | 1.45 | -10.7 | 1.11 | 23.8% | -7.2% | 0.939 | 0.045 h (inactive) | 1% (inactive) | 1 (inactive) | – | – | – | – | inactive | – | – | – | – | – | – |
| CC(C)(C)c1ccc(C(O)CCCN2CCC(C(O)(c3ccccc3)c3ccccc3)CC2)cc1 (configuration not stated) | 0.48 | – | 4.87 | 4.76% | -7.35% | 0.868 | 0.22 h (inactive) | -3% (inactive) | 0.9 (inactive) | – | – | – | – | inactive | – | – | – | – | – | – |
| CN1[C@@H]2CC(OC(=O)[C@H](CO)c3ccccc3)C[C@H]1[C@@H]1O[C@@H]12 (some centres not stated) | – | – | – | – | – | – | – | – | – | 0.95 (inactive) | -1.98% (inactive) | 1.44% (inactive) | 0.9 (inactive) | – | – | – | – | – | – | – |
| O=C(O)c1cn(C2CC2)c2cc(N3CCNCC3)c(F)cc2c1=O | 1.22 | 13.4 | 1.03 | 20.6% | -1.59% | 1.3 | – | – | – | – | – | – | – | – | – | – | – | – | – | – |
| O=C(NCC1CCCCN1)c1cc(OCC(F)(F)F)ccc1OCC(F)(F)F (configuration not stated) | – | – | – | – | – | – | 0.075 h (inactive) | – | – | 1.08 (inactive) | -15% (inactive) | 19.4% (inactive) | 0.81 (inactive) | – | – | – | – | – | – | – |
| C[N+]1(C)CCC(OC(=O)C(O)(c2ccccc2)C2CCCC2)C1 (configuration not stated) | – | – | – | – | – | – | – | – | – | 1.05 (inactive) and 1.06 (inactive) | 2.77% (inactive) and 0.45% (inactive) | 1.44% (inactive) and 1.81% (inactive) | 1.05 (inactive) and 1 (inactive) | – | -0.0314 (inactive) and -0.0508 (inactive) | 0.0168 (inactive) and -0.0515 (inactive) | -0.0241 (inactive) and -0.0355 (inactive) | -0.0259 (inactive) and -0.0857 (inactive) | 0.0143 (inactive) and 0.0309 (inactive) | 0.0449 (inactive) and -0.0318 (inactive) |
| CC(C)c1c(C(=O)Nc2ccccc2)c(-c2ccccc2)c(-c2ccc(F)cc2)n1CC[C@@H](O)C[C@@H](O)CC(=O)O | – | – | – | – | – | – | – | – | – | – | – | – | – | inactive | – | – | – | – | – | – |
